From PubChem
Shown are actives, neighbours in structure and some others; about 13% of the full set was active somewhere.
WT yeast gro inh – growth inhibition of WT yeast, mitochondrial fusion screen; mitochondrial fusion phenotypic screen, WT strain; AID 1362; 190,000 tested, 2.1% active; inhibition, % at 10 µM; in the data active = inhibition above about 58%; tested in S. cerevisiae
CHOP inh – blocks CHOP induction under ER stress | 220,000 tested, 3.8% active | CHO-K1 CHOP-promoter luciferase, tunicamycin-induced, 15-18 h | inhibition, % at 10 µM;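 active = compounds that reduced the stress-induced luciferase reporter signal by more than about 70% of percent inhibition, limit read from the data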;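 note: 0% = tunicamycin plus vehicle and 100% = wells without tunicamycin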
RAM inhibit – inhibitors of the yeast RAM network. 190,000 tested, 1.8% active. AID 868. inhibition, % at 50 µM. S. cerevisiae dse1pr::URA3 reporter, 5-FOA growth OD615, 2 d; analog-sensitive cbk1-as2 kinase mutant strain;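 active = inhibition above a set limit, 3 SD over mean compound inhibition, cut at about 8.4% in these data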;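 note: 0% = DMSO-only wells with no growth and 100% = 10 µM 1-NA-PP1 full growth; inhibition rescues growth on 5-FOA so higher OD means more RAM inhibition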
Lmaj promast – reduces viability of Leishmania major promastigotes; resazurin fluorescence viability; inhibition, % at 10 µM; 200,000 tested, 9% active; AID 1063; in the data active = inhibition above about 50%;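 note: promastigotes grown with compound for 44 hours at 28 °C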
RAM 5-FOA – RAM network inhibition, efflux-deficient strain | shares compounds with RAM inhibit | S. cerevisiae efflux-deficient reporter strain, 5-FOA growth OD615, 2 days | max inhibition, % | 1,200 tested, under 10 active; call rule not given here;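 note: plate controls were vehicle for no effect and reference inhibitor for full effect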
Active calls of the source: *; · = no result given.

SMILES	WT yeast gro inh	CHOP inh	RAM inhibit	Lmaj promast	RAM 5-FOA
CCO[C@@H]1OC(C(=O)O)=C[C@H](C2CC2)[C@H]1CCCO	3	8	2	3	·
Brc1ccc(CNCc2cccs2)cc1	-7	-2	2	-2	·
CCn1ccc(C(=O)Nc2cccc(Cl)c2)n1	8	-13	0	-10	·
Cc1nnc(C)n1/N=C/c1cc2ccccc2nc1Cl	6	-2	0	18	·
COC(=O)c1scc(C)c1N/N=C(\C)c1ccc(F)cc1F	8	32	13*	-4	5
O=c1[nH]c2ccc(S(=O)(=O)N3CCN(Cc4ccccc4)CC3)cc2[nH]c1=O	-9	23	0	-11	·
COc1ccccc1CN1CCNC(=O)C1CC(=O)N(C)Cc1ccon1 (stereo unspecified)	1	16	0	-2	·
Fc1ccc(NC(=S)NCc2cccnc2)cc1	-6	1	-2	13	·
Cc1ccc(-c2nc3cccnc3s2)cc1NS(=O)(=O)c1ccc2c(c1)OCCO2	49	27	13*	30	2
C=CCN(c1ccc(OC)cc1)S(=O)(=O)c1ccc(Cl)c(C(=O)OCC(=O)NC2CC2)c1	-9	-11	4	-2	·
O=C(CCc1nc2ccccc2s1)OCc1ccccc1F	-4	0	-2	1	·
CCOC(=O)c1ccc(COC(=O)c2ccc3c(c2)-c2ccccc2C3=O)cc1	8	11	12*	-5	5
CCN(Cc1ccccc1)c1ccc(/C=C(\C#N)c2ccccn2)cc1	11	-28	17*	1	10
Cc1ccc2nc(-c3ccc(NC(=O)CSc4nccc(=O)[nH]4)cc3)sc2c1	-10	-14	12*	-6	3
CNCCOc1ccc(Cl)c(Cl)c1	-6	2	1	-1	·
COc1cccc(N/C(SCc2ccccc2C)=C(/C#N)C(=O)NCc2cccs2)c1	10	21	20*	4	4
COc1cccc(CN(Cc2ccco2)C(c2ccc(F)cc2)c2nnnn2C(C)(C)C)c1 (stereo unspecified)	39	48	14*	58*	3
Cc1nc(NCCc2ccccc2F)c(C#N)c(C)c1[N+](=O)[O-]	-4	60	6	-2	·
O=C(CC(c1ccccc1)(c1ccccc1)c1ccccc1)N[C@@H](Cc1ccccc1)C(=O)O	-7	1	13*	-3	2
Cn1c(=O)[nH]c(=O)c2c1nc(Sc1ccccc1)n2CCc1ccccc1	11	29	1	1	2
COc1cc(CNn2c(C)n[nH]c2=S)cc(Cl)c1OCc1ccc(F)cc1	71*	59	12*	0	1
CC(Sc1ncnc2ccccc12)C(=O)Nc1ccc2c(c1)OCCO2 (stereo unspecified)	-40	33	1	-5	·
COc1ccccc1-c1nc(C#N)c(N2CCC(Cc3ccccc3)CC2)o1	2	-11	13*	-2	5
O=C(NC1CCCCC1)C1Cc2ccccc2CN1S(=O)(=O)c1ccc(F)cc1 (stereo unspecified)	17	29	-1	43	·
CCCCSc1nc(SCC(=O)NCc2ccco2)c2c3c(sc2n1)COC(C)(CC)C3 (stereo unspecified)	-10	-20	14*	-4	7
SMILES	WT yeast gro inh	CHOP inh	RAM inhibit	Lmaj promast	RAM 5-FOA
COc1ccc(C2CC(=O)N3C(=C2C#N)SCC3(O)c2ccccc2)cc1 (stereo unspecified)	4	19	2	49	·
O=C(NCc1ccc(F)cc1)c1ccc(S(=O)(=O)Nc2cccc(C(F)(F)F)c2)cc1	5	33	13*	66*	2
O=C(COc1ccccc1-c1ccccc1)N/N=C/c1ccncc1	15	35	0	10	·
C/C(=N\NC(=O)Cn1cc([N+](=O)[O-])cn1)c1ccc(O)cc1	·	-13	·	·	·
CCCCCOC(=O)C1C(c2ccccc2)C(C(=O)O)C1c1ccccc1 (stereo unspecified)	-22	-3	15*	-7	3
O=S(=O)(Nc1ccc(N=Nc2ccc(O)c3ccccc23)cc1)c1ccccc1	59*	89*	13*	86*	3
Cc1ccc(NC(=O)Cn2cccc2)cc1	-4	23	1	-6	·
CCCc1ccc(/C=C2\C(=O)c3ccccc3C(O)=C2C(=O)OCC)cc1	59*	86*	12*	-7	4
Cc1ccc(N/N=C/c2c(C)c(C#N)c(=O)n(C)c2O)cc1C	27	19	13*	80*	2
C=CCN(c1ccccc1Cl)S(=O)(=O)c1cccc(C(=O)NCCc2ccc(OC)cc2)c1	7	50	14*	64*	4
CCN(CC)S(=O)(=O)c1ccc(NCC2COc3ccccc3O2)c([N+](=O)[O-])c1 (stereo unspecified)	-1	37	17*	5	3
COC(=O)c1cc(S(=O)(=O)Nc2cc(S(=O)(=O)N(C)C)ccc2C)oc1C	·	-5	·	·	·
CCS(=O)(=O)c1ccc(-c2csc(-c3ccc(Cl)cc3)n2)c(Cl)c1Cl	-4	-2	12*	-2	3
Nc1cc2nn(-c3ccccc3)nc2cc1Cl	6	-30	4	-2	·
Oc1ccc(/C=N/Nc2nc(N3CCCC3)nc(N3CCCC3)n2)cc1O	13	-126	2	3	·
CCC(C)n1c(SCC(=O)NCCc2ccc(S(N)(=O)=O)cc2)nc2ccsc2c1=O (stereo unspecified)	5	-8	2	-7	·
COC(=O)C(Sc1nc(C)cc(C)c1C#N)c1ccccc1 (stereo unspecified)	25	68	12*	98*	1
O=C(CN1C(=O)NC2(CCCCCCC2)C1=O)NC1CCCc2ccccc21 (stereo unspecified)	-17	17	4	5	·
CC(=O)c1ccc(OC(=O)CCN2c3ccccc3Sc3ccccc32)cc1	61*	-11	11*	53*	3
CCOC(=O)c1cccc(C(=O)Nc2nc3ccc(OC)cc3s2)n1	4	4	1	12	·
O=C(Nc1cc(F)cc(F)c1)c1ccc(NCCc2ccccc2)c([N+](=O)[O-])c1	-5	5	4	-7	·
Fc1ccc(C2=Nn3c(nnc3-c3ccco3)SC2)cc1	·	4	·	·	·
O=C(CCOc1ccccc1)Nc1cccc(S(=O)(=O)Nc2ccccc2Cl)c1	24	31	18*	19	2
CS(=O)(=O)N(CC(=O)N/N=C/c1ccccc1C(=O)O)c1cccc(Cl)c1Cl	·	-7	·	·	·
COc1ccc(S(=O)(=O)N(Cc2ccccc2)Cc2nc(-c3ccccc3)no2)cc1	4	21	11*	12	2
Cc1nc(-c2ccc(Cl)cc2)sc1C1(C)CC(c2ccc(C#N)cc2)=NO1 (stereo unspecified)	·	9	·	·	·
S=C(c1ccc(-c2ccccc2Cl)o1)N1CCOCC1	7	71*	12*	-9	2
